In PubChem BioAssay AID504882 (Broad Institute, 2011) one finds outcome data, which are given here for 35 compounds.

Hit rate of the full screen: of about 1,200 compounds, about 290 (24%) were called active. Not shown: some 9% with an inconclusive outcome. How the calls were made is not given here. Only a sample is shown. Results with a measured potency or affinity are listed apart.

This assay is described as follows: cytotoxicity in EBV lymphoblastoid cells, dose response, cytotoxicity control, cell-based, plate reader, cherry-picks, set 2 (AID 504882). To be noted: EBV lymphoblastoid cells (LCL) viability; series mostly up to 19.5 µM.
For the compound `COC(=O)c1ccc(COc2ccccc2/C=C/C(=O)c2ccc(OCC(=O)O)cc2)cc1`, the compound was classed as inactive.

For the compound `CC(C)Oc1ccc(C(=O)Nc2nnc(SCC(=O)N3CCOCC3)s2)cc1`, the call was inactive.

Turning to `COC(=O)CCNc1ccc2c(c1)OCCO2`, the compound was classed as inactive.

Consider `COc1ccc2[nH]c3c(=O)n(CCCCC(=O)N4CCC(C(N)=O)CC4)c(=S)[nH]c3c2c1`, for which the compound was classed as inactive.

For the compound `Cc1c(/C(O)=C2/C(=O)C(=O)N(CCN3CCOCC3)C2c2ccccn2)cnn1-c1ccccc1` (stereo not given), the outcome was inactive.

With `O=[N+]([O-])c1cc(/C=N\O)ccc1Oc1ccc(F)cc1`, the outcome was inactive.

Turning to `CCOc1ccc(Nc2ncnc3ccc([N+](=O)[O-])cc23)cc1`, the result was inactive.

In the case of `O=[N+]([O-])c1ccc(/C=N/Nc2cc(Cl)nc(-c3ccccc3)n2)cc1`, the call was inactive.

On to `COc1ccc(NC(=O)COC(=O)/C=C/c2ccc(OC)c(S(=O)(=O)N3CCOCC3)c2)cc1`, for which the compound was classed as inactive.

In the case of `Cc1nc(N)nc(N)c1/C=C/C(C)(C)c1ccc(Cl)cc1`, the outcome was inactive.

As to `COc1cc2cc(C(=O)N3CCN(c4ccccc4OC)CC3)[nH]c2cc1OC`, the compound was classed as inactive.

Consider `Cc1ccc(C(=O)NCCc2cccs2)cc1`, for which the compound was called inactive.

On to `C=CCN1CCc2cc(O)c(O)cc2C(c2ccccc2)C1` (stereo not given), for which the compound was called inactive.

With `CCON1C(=O)C2(CCCCC2)C(=O)C12C=CCCC2` (stereo not given), the outcome was inactive.

As for `Cc1nc(C)n(C(C)CNC(=O)c2ccco2)n1` (stereo not given), the outcome was inactive.

On to `COc1ccc(C(c2sc3nc(C)nn3c2O)N2CCC(C(N)=O)CC2)cc1OC` (stereo not given), for which the compound was classed as inactive.

For the compound `Cc1cc(C(=O)COc2cccnc2[N+](=O)[O-])c(C)n1-c1ccccc1F`, the result was inactive.

Consider `O=C(NCCc1cn2ccccc2n1)C1CCCCC1`, for which the compound was classed as inactive.

Consider `COc1ccc(-c2cc3nc(-c4ccccc4)cc(N4CCCC(O)C4)n3n2)cc1` (stereo not given), for which the result was inactive.

As for `O=C(CCc1ccccc1Cl)N1CCN(S(=O)(=O)c2ccccc2)CC1`, the call was inactive.

Take `CC[C@]1(C(=O)OC)[C@H]2C(=O)N(Cc3ccccc3)C(=O)[C@H]2[C@H]2CN=C(SCc3ccc(Cl)cc3)N21`: the compound was classed as inactive.

For the compound `Cc1ccc2oc(C(=O)Nc3ccc(S(=O)(=O)Nc4onc(C)c4C)cc3)c(C)c2c1`, the outcome was inactive.

Consider `CCc1sc(C(=O)Nc2ncccc2O)cc1C`, for which the compound was called inactive.

For the compound `CCn1nc(C(=O)Nc2nc(-c3ccccn3)cs2)c2ccccc2c1=O`, the compound was classed as inactive.

With `CCC(C)(C)NC(=O)C(c1ccc(F)cc1)N(CCOC)C(=O)CCC(=O)Nc1nccs1` (stereo not given), the call was inactive.

`CCOC(=O)c1c(NC(=O)C2C3CCC(O3)C2C(=O)O)sc(C)c1-c1ccc(F)cc1` (stereo not given): the result was inactive.

Consider `CC1CCc2nc(N)c(C#N)c(-c3cccnc3)c2C1` (stereo not given), for which the compound was classed as inactive.

Regarding `CCSC1=C(C#N)C(c2ccc(C)o2)CC(=O)N1` (stereo not given), the compound was called inactive.

Consider `Cc1cc(=O)[nH]c(=S)[nH]1`, for which the compound was called inactive.

With `COc1ccc(S(=O)(=O)N2CCN(C(=S)NCC3CCCO3)CC2)cc1OC` (stereo not given), the compound was classed as inactive.

Regarding `CCOc1ccc(N/C=C/C(=O)c2ccccc2)cc1`, the result was inactive.

With `Cc1c(NC(=O)c2cccc(NC(=O)COc3ccccc3C#N)c2)c(=O)n(-c2ccccc2)n1C`, the call was inactive.

Consider `Cn1cc(S(=O)(=O)N2CCN(C(=O)c3ccco3)CC2)c(=O)n(C)c1=O`, for which the outcome was inactive.

Take `CSc1oc(-c2ccc(F)cc2)nc1S(=O)(=O)c1ccc(F)cc1`: the compound was classed as inactive.

As to `C=CCN1CCN(C(CC(C)C)c2nnnn2CCOC)CC1` (stereo not given), the compound was classed as inactive.
